# Results as given in PubChem BioAssay (EPA / NIEHS).
# Inconclusive results are not listed. Active and inactive are the calls of the source. The calls were made as follows, unless noted: active = hit-call score of the fitted dose curve at least 0.9, where 1 is the maximum; inactive = score below 0.9.
# Assay: CCTE_Harrill_HTTr_Viability_MCF7: CCTE's 6-hour Cell Viability Assessment for the High-Throughput Transcriptomics (HTTr) Platform, in MCF-7 cells cultured in DMEM + 10% fetal bovine serum, Harrill Lab (AID 2284010)
# In short: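 MCF-7 cells in DMEM + 10% FBS, 384-well, exposed 6 h to an eight-point dilution series. Membrane integrity scored by high-content imaging of propidium iodide exclusion; bidirectional fit versus DMSO.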
row,Structure (SMILES),outcome
1,Cc1occc(=O)c1O,inactive
2,Oc1ccccc1O,inactive
3,COC(=O)CCC(=O)OC,inactive
4,CN(C)CCCN(C)CCCN(C)C,inactive
5,CC(=O)CC(c1ccccc1)c1c(O)c2ccccc2oc1=O (stereo not given),inactive
6,CC(C)(C)c1ccccc1,inactive
7,CC1(C)C(=O)NC(=O)N1CO,inactive
8,O=C1c2c(O)cccc2Cc2cccc(O)c21,inactive
9,CO[C@@H]1COCC[C@@H]1N[C@@H]1CC[C@@](C(=O)N2CCc3ncc(C(F)(F)F)cc3C2)(C(C)C)C1,inactive
10,O=NO,inactive
11,CC(=O)S[C@H](C(=O)N[C@H]1Cc2ccccc2[C@H]2CCC[C@@H](C(=O)O)N2C1=O)C(C)C,inactive
12,CC(=O)O,inactive
13,CCCCOC(=O)CCCCC(=O)OCCCC,inactive
14,O=C(O)c1[nH]n(-c2ccc(S(=O)(=O)O)cc2)c(=O)c1N=Nc1ccc(S(=O)(=O)O)cc1,inactive
15,CC(C)c1cccc(C(C)C)c1NC(=O)NS(=O)(=O)c1cc(C(C)(C)O)co1,inactive
16,CC(=O)OC1CC(C)OC(C)O1 (stereo not given),inactive
17,C/C=C/C=C/C(=O)O,inactive
18,C=CCc1ccc(OC)c(OC)c1,inactive
19,O=C(O)CC(O)(CC(=O)O)C(=O)O,inactive
20,CC(=O)[C@@]1(O)CC[C@H]2[C@@H]3CCC4=CC(=O)CC[C@]4(C)[C@H]3CC[C@@]21C,inactive
21,CCc1nc(N)nc(N)c1-c1ccc(Cl)cc1,inactive
22,CCCCc1nc2cccnc2n1Cc1ccc(-c2ccccc2-c2nnn[nH]2)cc1,inactive
23,O=C1NC(=O)C(c2ccccc2)(c2ccccc2)N1,inactive
24,NC1CCCCC1,inactive
25,Cn1cnc2c1c(=O)[nH]c(=O)n2C,inactive
26,O=C(O)c1cccnc1,inactive
27,CCCC[C@H]1CN(CC2CCOCC2)C(=O)OC12CCN(C1(C)CCN(C(=O)c3c(C)ncnc3C)CC1)CC2,inactive
28,Cc1cn([C@H]2C=C[C@@H](CO)O2)c(=O)[nH]c1=O,inactive
29,CS(=O)(=O)c1ccc([C@@H](C[C@H]2CCC(=O)C2)C(=O)Nc2cnccn2)cc1Cl,inactive

# Assay: CCTE_Harrill_HTTr_Apoptosis_MCF7: CCTE's 6-hour Apoptosis Assessment for the High-Throughput Transcriptomics (HTTr) Platform, in MCF-7 cells cultured in DMEM + 10% fetal bovine serum, Harrill Lab (AID 2284011)
# In short: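 Apoptosis in MCF-7 cells grown in DMEM with 10% fetal bovine serum was scored after a six hour exposure by high content imaging of caspase-3/7 activation (CellEvent Caspase 3/7 Green), with DMSO serving as negative control and baseline.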
row,Structure (SMILES),outcome
1,Cc1occc(=O)c1O,inactive
2,Oc1ccccc1O,inactive
3,COC(=O)CCC(=O)OC,inactive
4,CN(C)CCCN(C)CCCN(C)C,inactive
5,CC(=O)CC(c1ccccc1)c1c(O)c2ccccc2oc1=O (stereo not given),inactive
6,CC(C)(C)c1ccccc1,inactive
7,CC1(C)C(=O)NC(=O)N1CO,inactive
8,O=C1c2c(O)cccc2Cc2cccc(O)c21,inactive
9,CO[C@@H]1COCC[C@@H]1N[C@@H]1CC[C@@](C(=O)N2CCc3ncc(C(F)(F)F)cc3C2)(C(C)C)C1,inactive
10,O=NO,inactive
11,CC(=O)S[C@H](C(=O)N[C@H]1Cc2ccccc2[C@H]2CCC[C@@H](C(=O)O)N2C1=O)C(C)C,inactive
12,CC(=O)O,inactive
13,CCCCOC(=O)CCCCC(=O)OCCCC,inactive
14,O=C(O)c1[nH]n(-c2ccc(S(=O)(=O)O)cc2)c(=O)c1N=Nc1ccc(S(=O)(=O)O)cc1,inactive
15,CC(C)c1cccc(C(C)C)c1NC(=O)NS(=O)(=O)c1cc(C(C)(C)O)co1,inactive
16,CC(=O)OC1CC(C)OC(C)O1 (stereo not given),inactive
17,C/C=C/C=C/C(=O)O,inactive
18,C=CCc1ccc(OC)c(OC)c1,inactive
19,O=C(O)CC(O)(CC(=O)O)C(=O)O,inactive
20,CC(=O)[C@@]1(O)CC[C@H]2[C@@H]3CCC4=CC(=O)CC[C@]4(C)[C@H]3CC[C@@]21C,inactive
21,CCc1nc(N)nc(N)c1-c1ccc(Cl)cc1,inactive
22,CCCCc1nc2cccnc2n1Cc1ccc(-c2ccccc2-c2nnn[nH]2)cc1,inactive
23,O=C1NC(=O)C(c2ccccc2)(c2ccccc2)N1,inactive
24,NC1CCCCC1,inactive
25,Cn1cnc2c1c(=O)[nH]c(=O)n2C,inactive
26,O=C(O)c1cccnc1,inactive
27,CCCC[C@H]1CN(CC2CCOCC2)C(=O)OC12CCN(C1(C)CCN(C(=O)c3c(C)ncnc3C)CC1)CC2,inactive
28,Cc1cn([C@H]2C=C[C@@H](CO)O2)c(=O)[nH]c1=O,inactive
29,CS(=O)(=O)c1ccc([C@@H](C[C@H]2CCC(=O)C2)C(=O)Nc2cnccn2)cc1Cl,inactive

# Assay: CCTE_Harrill_HTTr_CellCount_MCF7: CCTE's Cell Proliferation Assessment for the High-Throughput Transcriptomics (HTTr) Platform, Harrill Lab (AID 2284012; active = hit-call score of the fitted dose curve at least 0.9, where 1 is the maximum;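 also: cells exposed to compound for six hours; intended direction is loss of nuclei count meaning fewer cells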)
# In short: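 MCF7 cells exposed 6 hours to an eight-point dilution series; Hoechst-stained nuclei counted by high-content imaging. Bidirectional curve fitting against DMSO baseline.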
row,Structure (SMILES),outcome
1,COC(=O)CCC(=O)OC,inactive
2,CN(C)CCCN(C)CCCN(C)C,inactive
3,CC(=O)CC(c1ccccc1)c1c(O)c2ccccc2oc1=O (stereo not given),inactive
4,CC(C)(C)c1ccccc1,inactive
5,O=C1c2c(O)cccc2Cc2cccc(O)c21,inactive
6,O=NO,inactive
7,CC(=O)S[C@H](C(=O)N[C@H]1Cc2ccccc2[C@H]2CCC[C@@H](C(=O)O)N2C1=O)C(C)C,inactive
8,CC(=O)O,inactive
9,CCCCOC(=O)CCCCC(=O)OCCCC,inactive
10,CC(C)c1cccc(C(C)C)c1NC(=O)NS(=O)(=O)c1cc(C(C)(C)O)co1,inactive
11,CC(=O)OC1CC(C)OC(C)O1 (stereo not given),inactive
12,C/C=C/C=C/C(=O)O,inactive
13,C=CCc1ccc(OC)c(OC)c1,inactive
14,CC(=O)[C@@]1(O)CC[C@H]2[C@@H]3CCC4=CC(=O)CC[C@]4(C)[C@H]3CC[C@@]21C,inactive
15,CCc1nc(N)nc(N)c1-c1ccc(Cl)cc1,inactive
16,O=C1NC(=O)C(c2ccccc2)(c2ccccc2)N1,inactive
17,NC1CCCCC1,inactive
18,Cn1cnc2c1c(=O)[nH]c(=O)n2C,inactive
19,O=C(O)c1cccnc1,inactive
20,CCCC[C@H]1CN(CC2CCOCC2)C(=O)OC12CCN(C1(C)CCN(C(=O)c3c(C)ncnc3C)CC1)CC2,inactive
21,Cc1cn([C@H]2C=C[C@@H](CO)O2)c(=O)[nH]c1=O,inactive
22,CS(=O)(=O)c1ccc([C@@H](C[C@H]2CCC(=O)C2)C(=O)Nc2cnccn2)cc1Cl,inactive
